PrPC TRFRET = inhibitors of human cell surface prion protein PrPC, primary screen, cell-based, TR-FRET. Major prion protein (Homo sapiens), P04156. inhibition, % at 13.8 µM. AID 720596, 2013. 0.43% of 370,000 active. TR-FRET read-out; in the data active = inhibition above about 24%; also: 0% = median of the test wells and 100% = reference compound wells
PfHsp40 yeast = rescue of yeast from PfHsp40 toxicity, primary screen, S. cerevisiae, ATP luminescence. S. cerevisiae expressing PfHsp40, growth rescue. growth rescue, % at 12.5 µM. 0.68% of 340,000 active. AID 504582, 2011; in the data active = growth rescue above about 28%, passing the limit was not always enough;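 also: yeast W303a lacking pdr1 and pdr3 grown in galactose medium; growth measured after three days at 30 °C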
PrP 5UTR inh = inhibition of PrP 5' UTR reporter expression; cell-based PrP 5' UTR mRNA reporter, plate reader; inhibition, % (test concentration not listed); 0.35% of 340,000 active; in the data active = inhibition above about 52%; also: 0 = median of the neutral control wells
BJeLR viability = MLPCN primary cell-based screen for lethality selective to Ras in HRASV12 cells | BJeLR (HRASV12) viability, CellTiter-Glo ATP luminescence, 48 h | inhibition, % (concentration not given with the values) | 0.17% of 300,000 active | AID 1554, 2009; in the data active = inhibition above about 50%
Yp Topo-I inh = Yersinia pestis topoisomerase I inhibitors, primary screen, biochemical, cleavage product accumulation, plate reader, single point. DNA topoisomerase I (Yersinia pestis CO92). Y. pestis Topo-I cleavage product accumulation. activity, % at 10 µM. 0.064% of 360,000 active; in the data active = activity above about 50%, passing the limit was not always enough
CCHF vOTU inh-1 = CCHFV vOTU protease inhibitors, primary screen, biochemical, Pep-AMC substrate, fluorescence | AID 651958, 2012 | inhibition, % at 11.5 µM | 0.55% of 370,000 active | Crimean-Congo hemorrhagic fever virus L polyprotein viral ovarian tumor (vOTU) protease …; also: 0% = vehicle wells with enzyme and 100% = no enzyme wells
CCHF vOTU inh-2 = CCHFV vOTU protease inhibitors, confirmation, biochemical, Pep-AMC substrate, fluorescence; shares compounds with CCHF vOTU inh-1; Recombinant CCHFV vOTU; inhibition, % at 11.5 µM; 17% of 1,900 active
* hit, by the source's call. A selection: hits, their analogues and other compounds. The true share with any hit is near 2%. Rule as the data show it, unless noted: active = inhibition above about 30%; inactive = the rest.

For O=C(Cn1ncc2c3ccccc3n(Cc3ccc(F)cc3)c2c1=O)N1CCN(c2ncccn2)CC1 the results were PrPC TRFRET -3, PfHsp40 yeast 4, PrP 5UTR inh -9, BJeLR viability -2, Yp Topo-I inh 30, CCHF vOTU inh-1 34* and CCHF vOTU inh-2 -18.
CC(C(=O)Nc1cccnc1)N1C(=O)c2ccccc2C1=O (stereo not given) was read as PrPC TRFRET -6, PfHsp40 yeast 0, PrP 5UTR inh -26, BJeLR viability 14, Yp Topo-I inh -2 and CCHF vOTU inh-1 -12.
Screening COC(=O)[C@]12CCCCC=C1N(Cc1ccc(OC)cc1)C(=O)[C@@H]2CC(=O)NCCCN1CCCC1=O returned PrPC TRFRET -2 and CCHF vOTU inh-1 -1.
Screening Cc1ccc(C)c(-n2c3nc(=O)[nH]c(=O)c-3cc3cc([N+](=O)[O-])ccc32)c1 returned PrPC TRFRET -16, PfHsp40 yeast -1, PrP 5UTR inh -19, Yp Topo-I inh 8, CCHF vOTU inh-1 79* and CCHF vOTU inh-2 4.
`O=C(N1CCOCC1)N1CC[C@H]2[C@H](CCCN2Cc2ccccc2)C1` gave PrPC TRFRET -10 and CCHF vOTU inh-1 3.
For COc1cc(NS(=O)(=O)c2ccc(NC(=S)Nc3ccccc3)cc2)nc(OC)n1 the results were PrPC TRFRET -4, PfHsp40 yeast 0, PrP 5UTR inh -2, BJeLR viability -6, Yp Topo-I inh -6 and CCHF vOTU inh-1 11.
For CCOC(=O)[C@]12CCCC3=C1N(CCC3)C(=O)[C@@H](CC(=O)NCc1ccc(C)o1)C2 the results were PrPC TRFRET 4 and CCHF vOTU inh-1 -1.
Screening O=C1C(NS(=O)(=O)c2ccc(Br)cc2)=C(N2CCCCC2)C(=O)c2ccccc21 returned PrPC TRFRET -42, PfHsp40 yeast -1, PrP 5UTR inh -2, BJeLR viability 1, Yp Topo-I inh -9, CCHF vOTU inh-1 33* and CCHF vOTU inh-2 6.
CCN(CC(=O)Nc1ccccc1C(F)(F)F)CC(=O)c1[nH]c(C)c(C(C)=O)c1C was read as PrPC TRFRET -3, Yp Topo-I inh 10, CCHF vOTU inh-1 38* and CCHF vOTU inh-2 -17.
For CCCCCN1CCCCC(NC(=O)Cc2ccccc2)C1=O (stereo not given) the results were PrPC TRFRET 4 and CCHF vOTU inh-1 2.
CCCCC[C@@H](C)N1C[C@@H](COCc2ccccc2)Oc2cc(N3CC[C@@H](N(C)C)C3)ccc2S1(=O)=O was read as PrPC TRFRET -12, CCHF vOTU inh-1 35* and CCHF vOTU inh-2 2.
For CC(CCN1CCC(C(O)(c2ccccc2)c2ccccc2)CC1)Oc1ccc(C#N)c(F)c1 (stereo not given) the results were PrPC TRFRET -20 and CCHF vOTU inh-1 1.
For COc1ccccc1Nc1c([N+](=O)[O-])cncc1[N+](=O)[O-] the results were PrPC TRFRET -10, PfHsp40 yeast -1, PrP 5UTR inh -25, BJeLR viability -11, Yp Topo-I inh 1 and CCHF vOTU inh-1 1.
CCOC(=O)C1=C(C)NC(C)=C(C(=O)OC)C1c1cccc([N+](=O)[O-])c1 (stereo not given) was read as PrPC TRFRET 6, PfHsp40 yeast 0, PrP 5UTR inh 7, BJeLR viability -4, Yp Topo-I inh -13 and CCHF vOTU inh-1 14.
`NC(=O)CC(NC(=O)Cc1ccc(Br)cc1)c1ccc(NCCN2CCCC2)c([N+](=O)[O-])c1` (stereo not given) gave PrPC TRFRET -26, PfHsp40 yeast -1, PrP 5UTR inh -10, BJeLR viability 2, Yp Topo-I inh -14, CCHF vOTU inh-1 34* and CCHF vOTU inh-2 -14.
For O=C(Cn1cnc2ccccc2c1=O)NCCC(=O)Nc1ccc(F)cc1 the results were PrPC TRFRET 3, PfHsp40 yeast 2, PrP 5UTR inh -10, BJeLR viability -7, Yp Topo-I inh 5, CCHF vOTU inh-1 56* and CCHF vOTU inh-2 -16.
Screening C=CCNC(=O)c1cccc2c1C(=O)c1ccc(N3CCOCC3)cc1S2(=O)=O returned PrPC TRFRET -53, PfHsp40 yeast -1, PrP 5UTR inh -11, Yp Topo-I inh -11, CCHF vOTU inh-1 31* and CCHF vOTU inh-2 -7.
`COC(=O)c1cn(-c2ccccc2)nc1-c1ccncc1` gave PrPC TRFRET -3, PfHsp40 yeast -1, PrP 5UTR inh -28, BJeLR viability -5, Yp Topo-I inh 2 and CCHF vOTU inh-1 6.
Screening Cc1ccc(NC(=O)N2CCC(N(C)CCC(C)C)CC2)cc1F returned PrPC TRFRET -4 and CCHF vOTU inh-1 -6.
COC(=O)C1=C(C)N(Cc2cccc(C(F)(F)F)c2)C(=NCc2ccc(OC)cc2)NC1c1cccc(F)c1 (stereo not given) was read as PrPC TRFRET -17, CCHF vOTU inh-1 35* and CCHF vOTU inh-2 4.
COc1ccc(OC)c(S(=O)(=O)N2CCC3(CC2)OCCN3S(=O)(=O)c2ccccc2)c1 was read as PrPC TRFRET -5, PfHsp40 yeast 1, PrP 5UTR inh -20, BJeLR viability 4, Yp Topo-I inh -2, CCHF vOTU inh-1 34* and CCHF vOTU inh-2 -10.
`O=C(c1ccc(Br)o1)N1CCC(c2nc3ccccc3[nH]2)CC1` gave PrPC TRFRET -10, PfHsp40 yeast 0, PrP 5UTR inh -20, BJeLR viability 0, Yp Topo-I inh -2, CCHF vOTU inh-1 34* and CCHF vOTU inh-2 -27.
`Cc1ccc(-n2c(SCC(=O)Nc3ccc(S(=O)(=O)Nc4nccs4)cc3)nnc2-c2cccs2)cc1` gave PrPC TRFRET -5 and CCHF vOTU inh-1 9.
`Cc1cc(C(=O)N/N=C2\CC(=O)CC(C)(C)C2)c(C)n1-c1ccccc1` gave PrPC TRFRET -3, PfHsp40 yeast 0, PrP 5UTR inh -27, BJeLR viability 9, Yp Topo-I inh 12 and CCHF vOTU inh-1 -1.
For CCCCCCCCC(=O)NC(NC(=S)N1CCOCC1)C(Cl)(Cl)Cl (stereo not given) the results were PrPC TRFRET -8, PfHsp40 yeast 1, PrP 5UTR inh -4, BJeLR viability 2, Yp Topo-I inh -1, CCHF vOTU inh-1 36* and CCHF vOTU inh-2 -6.
Screening CCCCN1CC(COCc2ccccc2)Oc2cccc(Oc3ccc(F)cc3OC)c2S1(=O)=O (stereo not given) returned PrPC TRFRET 3 and CCHF vOTU inh-1 5.
O=C(CCS(=O)(=O)c1ccccc1)Nc1ccc(F)cc1Cl was read as PrPC TRFRET 3 and CCHF vOTU inh-1 -2.
